From PubChem BioAssay come the findings set out here.

Test [1] in a line: compounds altering viability of human ES cells (AID 493140).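 Note: cells exposed to compounds for four days before counting.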 As to conditions: human embryonic stem cell survival screen; stronger effect = higher value.
A short description of test [2]: compounds altering Cy5-DNA-NS3h complex signal – biochemical, LOPAC1280, artefact control for HCV NS3 helicase inhibitor project (AID 687037). As to conditions: Cy5-DNA-NS3h complex fluorescence interference counterscreen. (A counterscreen serves to expose hits that act by an unwanted route or on another target.)
The nature of test [3]: stimulators of insulin release from INS-1E, primary screen, cell-based, 5 mM glucose, NPC library (AID 1117329;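 active = compound raises insulin release from rat beta cells at 5 mM glucose, no numeric limit stated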). As to conditions: rat INS-1E insulin secretion, at 10 µM, stronger effect = higher value.
A short description of test [4]: growth inhibition of GSK3B-pretreated HCT116 cells – cell-based, CellTiter-Glo, 0.2 to 20 µM (AID 1117336;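 active = compounds lowering colon cancer cell viability after pretreatment blocking the GSK3B kinase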). The conditions noted are these: HCT116 viability after GSK3B inhibitor, at 20 µM, stronger effect = higher value. (In general: In ATP-based viability assays light output follows the ATP content of the culture.)
A short description of test [5]: inhibition of endothelial tube formation, primary screen, imaging, VEGF stimulated, CD31 staining, tube area, NPC library (AID 1117340;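 active = compound that reduces growth-factor-driven endothelial tube area in a mixed cell culture, no cutoff stated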). The conditions noted are these: VEGF-stimulated ADSC/ECFC co-culture, at 10 µM, stronger effect = higher value.
Test [6] is described as follows: GLP1 release stimulators, primary, NCI-H716, NPC library (AID 1117341;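 active = compound raises GLP1 secretion from the human gut endocrine cells, with no numeric limit stated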). As to conditions: NCI-H716 cells, at 10 µM, stronger effect = higher value.
Test [7] can be described thus: HCT116 colon cancer cell growth inhibition, primary screen, CellTiter-Glo luminescence, NPC library (AID 1117342;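 active = compounds that lower survival of HCT116 colon cancer cells in the luminescence readout, no numeric limit stated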). The conditions noted are these: at 20 µM (top of the series).
The nature of test [8]: reduced SW480 viability measured with CellTiter-Glo, NPC library, primary (AID 1117343;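 active = compounds that lower viability of the colon cancer cells in the luminescence readout, with no numeric limit stated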). As to conditions: CellTiter-Glo luminescence; at 20 µM (top of the series) unless noted.
The nature of test [9]: NPC library primary testing for decreased DLD-1 cell viability via CellTiter-Glo (AID 1117346;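 active = compounds that lower survival of DLD-1 colon cancer cells in the luminescence readout, no cutoff given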). The conditions noted are these: DLD-1 viability, CellTiter-Glo luminescence; at 20 µM (top of the series).
For test [10], the target named is 6-phosphogluconate dehydrogenase, decarboxylating (Homo sapiens) (UniProt P52209). The test is described as follows: inhibition of human phosphogluconate dehydrogenase – biochemical, recombinant enzyme, NADPH absorbance, primary screen (AID 1159550;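 active = at least 20% inhibition of 6-phosphogluconate dehydrogenase activity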). The conditions noted are these: recombinant 6PGD, NADPH absorbance 341 nm; at 10 µM; stronger effect = higher value.
Test [11] can be described thus: modulation of C. elegans fzo-1 (AID 1259413).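 Note: fzo-1 mutant C. elegans worms in liquid wells.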 As to conditions: C. elegans fzo-1 modulator screen, mean read-out; stronger effect = higher value.
Test [12] in a line: EMT-state selective cytotoxicity in co-culture – imaging, PC-3E GFP, TEM4-18 mCherry, primary screen (AID 1345086;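 active = compounds killing one labelled cell type while sparing the other, by normalised counts and ratio limits, not self-fluorescent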;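 for all read-outs here: cells exposed to compound for 72 h before imaging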;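 for red/green cell ratio (normalised): normalised mesenchymal count divided by normalised epithelial count so high means epithelial killing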). As to conditions: PC-3E GFP / TEM4-18 mCherry co-culture, imaging cell counts, at 1 µM; for red/green cell ratio (normalised): actives lie on both sides, counts scaled to control wells, 1 = unselective.
The nature of test [13]: blockers of cellular phospholipid synthesis – cell-based, LOPAC library, screen 4, primary screen (AID 1347384). The conditions noted are these: animal cells, phospholipid biosynthesis inhibition screen; at 10 µM.
Test [14] can be described thus: MELAS cybrid and Rieske KO viability enhancers – cell-based, MELAS cybrids, Rieske KO mouse fibroblasts, CellTiter-Glo, primary screen (AID 1508586;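 active = mean z-score across replicates of 1.96 or higher in either the MELAS or the Rieske mutant cell line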;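 note: z relative to plate mean and SD of compound and empty wells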). The conditions noted are these: low glucose.
For test [15], the target named is NAD(+) hydrolase SARM1 (Homo sapiens) (UniProt Q6SZW1). The test is described as follows: blocking NAD cleavage by SARM1 SAM-TIR – cell lysate, NAD-Glo luminescence (AID 1508614;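 active = compound whose remaining NAD level is above about 45 nM, limit read from the data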;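 note: higher remaining NAD means stronger inhibition of SARM1 NADase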). The conditions noted are these: SAM-TIR HEK293T lysate NADase, at 1 µM, stronger effect = higher value.
For test [16], the target named is Mitogen-activated protein kinase 7 (Homo sapiens) (UniProt Q13164). The test is described as follows: Gal4-ERK5 driven luciferase induction – cell-based, HTS, primary screen (AID 1508626;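 active = luciferase signal above three times the same-plate solvent-only control wells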;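 note: luciferase driven by Gal4-ERK5 fusion binding five Gal4 sites before minimal TATA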). The conditions noted are these: HeLa Gal4-ERK5 transactivation, 18 h, at 5 µM, stronger effect = higher value.
Test [17] can be described thus: Wnt pathway potentiators raising nuclear beta-catenin – imaging, WNT3A-conditioned medium, mouse C2C12, NPC library, primary screen (AID 1117326; in the data active = nuclear beta-catenin stimulation mostly above about 4.2%, no sharp cut-off; inactive = mostly below about 10%). As to conditions: stronger effect = higher value.
Test [18] can be described thus: viability loss with induced miR-34 in A549 – imaging, A549 dox-inducible miR-34, nuclei and caspase counts, primary screen (AID 1347080;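 active = compounds whose cell count with miR-34 switched on is under 0.7 times the count with it off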). The conditions noted are these: A549 miR-34 inducible, Hoechst nuclei count, 48 h.
The mark [19] stands for this setting: measured here: epithelial PC-3E GFP cell survival.
The mark [20] stands for this setting: measured here: mesenchymal TEM4-18 mCherry cell survival.
The mark [21] stands for this setting: MELAS cybrid survival, CellTiter-Glo 48 h, stronger effect = higher value.
Where [22] appears, read: Rieske KO mouse fibroblast survival, CellTiter-Glo 72 h.

Where “and” joins values, the source holds several entries; their conditions need not be identical. Equal entries are not always repeated. Calls of active or inactive are those of the source. Unless noted, the rule behind the calls is not given here.

The inhibition is the change of the read-out against control, counted positive when it falls.

Sequence of Mitogen-activated protein kinase 7 (Homo sapiens) (Q13164 whole entry, looked up, the tested form may be a part): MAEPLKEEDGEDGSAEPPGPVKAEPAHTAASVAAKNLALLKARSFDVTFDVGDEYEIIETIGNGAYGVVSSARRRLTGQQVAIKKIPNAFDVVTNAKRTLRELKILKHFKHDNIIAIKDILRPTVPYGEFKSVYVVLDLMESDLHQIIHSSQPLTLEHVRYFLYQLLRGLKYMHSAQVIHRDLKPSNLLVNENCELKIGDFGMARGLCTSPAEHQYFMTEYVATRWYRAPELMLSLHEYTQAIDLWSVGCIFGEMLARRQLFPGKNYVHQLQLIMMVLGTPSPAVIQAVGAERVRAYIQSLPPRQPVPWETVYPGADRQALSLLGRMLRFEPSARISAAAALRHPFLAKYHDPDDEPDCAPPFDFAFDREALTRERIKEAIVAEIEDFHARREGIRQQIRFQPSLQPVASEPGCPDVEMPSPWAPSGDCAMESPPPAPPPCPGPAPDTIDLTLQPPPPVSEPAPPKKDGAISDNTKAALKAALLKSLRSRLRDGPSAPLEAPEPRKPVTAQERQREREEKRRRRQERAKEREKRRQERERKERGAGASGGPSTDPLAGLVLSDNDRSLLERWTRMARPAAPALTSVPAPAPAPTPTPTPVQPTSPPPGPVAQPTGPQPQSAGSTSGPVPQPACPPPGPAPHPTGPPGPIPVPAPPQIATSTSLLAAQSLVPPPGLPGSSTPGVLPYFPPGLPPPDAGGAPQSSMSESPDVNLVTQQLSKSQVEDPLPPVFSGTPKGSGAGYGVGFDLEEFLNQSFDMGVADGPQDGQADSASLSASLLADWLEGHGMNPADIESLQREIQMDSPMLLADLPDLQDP
Sequence of 6-phosphogluconate dehydrogenase, decarboxylating (Homo sapiens) (P52209 whole entry, looked up): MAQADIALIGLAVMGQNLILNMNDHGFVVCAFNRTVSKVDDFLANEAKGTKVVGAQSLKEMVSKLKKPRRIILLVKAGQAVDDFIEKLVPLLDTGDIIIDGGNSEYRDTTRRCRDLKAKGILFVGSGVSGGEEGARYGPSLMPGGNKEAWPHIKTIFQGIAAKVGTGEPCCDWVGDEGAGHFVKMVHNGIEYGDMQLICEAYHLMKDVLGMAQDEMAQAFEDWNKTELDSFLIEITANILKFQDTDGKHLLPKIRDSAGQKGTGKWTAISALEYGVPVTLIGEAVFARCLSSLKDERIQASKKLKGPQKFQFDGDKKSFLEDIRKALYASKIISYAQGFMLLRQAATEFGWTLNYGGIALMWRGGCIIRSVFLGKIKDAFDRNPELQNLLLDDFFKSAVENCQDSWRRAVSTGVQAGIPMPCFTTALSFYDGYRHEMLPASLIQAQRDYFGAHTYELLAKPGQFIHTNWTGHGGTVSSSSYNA
Sequence of NAD(+) hydrolase SARM1 (Homo sapiens) (Q6SZW1 whole entry, looked up, the tested form may be a part): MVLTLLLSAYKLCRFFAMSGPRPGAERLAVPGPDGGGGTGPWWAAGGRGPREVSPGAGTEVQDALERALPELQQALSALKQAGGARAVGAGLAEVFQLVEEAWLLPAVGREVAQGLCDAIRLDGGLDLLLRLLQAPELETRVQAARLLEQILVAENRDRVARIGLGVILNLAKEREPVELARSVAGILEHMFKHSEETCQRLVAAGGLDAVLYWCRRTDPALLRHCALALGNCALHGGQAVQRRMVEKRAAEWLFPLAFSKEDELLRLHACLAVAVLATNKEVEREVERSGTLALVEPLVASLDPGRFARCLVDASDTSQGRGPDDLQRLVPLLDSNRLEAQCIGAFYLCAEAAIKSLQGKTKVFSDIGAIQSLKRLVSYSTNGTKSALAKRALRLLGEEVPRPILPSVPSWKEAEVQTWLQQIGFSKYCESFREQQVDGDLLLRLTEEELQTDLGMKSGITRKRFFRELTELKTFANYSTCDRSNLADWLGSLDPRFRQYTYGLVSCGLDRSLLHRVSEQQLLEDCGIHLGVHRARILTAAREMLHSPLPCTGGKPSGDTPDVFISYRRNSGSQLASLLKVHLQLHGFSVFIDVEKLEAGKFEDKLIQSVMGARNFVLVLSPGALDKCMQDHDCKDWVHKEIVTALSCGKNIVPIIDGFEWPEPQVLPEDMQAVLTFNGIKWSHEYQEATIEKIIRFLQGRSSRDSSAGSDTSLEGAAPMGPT

Take `O=C(CCCN1CCC(O)(c2ccc(Cl)cc2)CC1)c1ccc(F)cc1`: the survival in test [1] was 6.08 (inactive). Also, in [2], the fluorescence ratio (interference) was 1 (inactive). Also, the insulin secretion stimulation in test [3] is 10.8% (inactive). In addition, in [4], the viability decrease is 75.7% (active). In test [5], the tube area decrease is -3.9% (inactive). Further, the GLP1 secretion stimulation in test [6] is 7.5% (inactive). Further, the inhibition of viability in test [7] was 63.5% (active). The results for the viability decrease (inhibition) in test [8] and in test [9] were 66.8% (active) and 35.5% (inactive), respectively. Also, in test [10], the inhibition is -6.6% (inactive). Also, the mean signal in [11] was 271 (inactive). Also, the red/green cell ratio (normalised) in [12] was 0.92 (inactive). Also, the normalised cell number in test [12] (setting [19]) is 0.87; in test [12] (setting [20]), 0.8. Besides, the molecule was called inactive in test [13]. Further, the z-score was -0.322 (inactive) and 0.952 (inactive) and 0.0534 (inactive) in [14] (setting [21]); -0.84 and 0.343 and 0.587 in test [14] (setting [22]). In addition, in [15], the remaining NAD was 10 nM (inactive). Also, in [16], the luciferase signal is 40 AU (inactive).

Turning to `COC(=O)C1=C(C)NC(C)=C(C(=O)OC)C1c1ccccc1[N+](=O)[O-]`, in test [1], the survival is 26.5 (inactive). The fluorescence ratio (interference) in test [2] is 1 (inactive). The insulin secretion stimulation in test [3] was 11.4% (inactive). Further, the viability decrease in test [4] was 77.9% (active). In test [5], the tube area decrease was 1.2% (inactive). Also, in test [6], the GLP1 secretion stimulation is 4.4% (inactive). The inhibition of viability in [7] is 58.7% (active). In addition, the figures for the viability decrease (inhibition) in test [8] and in test [9] were 136% (active) and 93.1% (active), respectively. Besides, the inhibition in test [10] was -13.6% (inactive). For the same molecule, in test [11], the mean signal was 242 (inactive). Further, the red/green cell ratio (normalised) in [12] is 0.87 (inactive). Besides, the normalised cell number is 1.03 in test [12] (setting [19]) and 0.9 in test [12] (setting [20]). Moreover, the result in test [13] was inactive. Besides, the z-score is -0.44 (inactive) and 1.42 (inactive) and -0.699 (inactive) in test [14] (setting [21]); 0.0615 and 0.566 and -0.497 in [14] (setting [22]). In addition, the remaining NAD in [15] is 10 nM (inactive). Besides, in test [16], the luciferase signal is 52 AU (inactive).

With `COc1ccc2c(c1)C(=O)N(CCc1ccc(S(=O)(=O)NC(=O)NC3CCCCC3)cc1)C(=O)C2(C)C`, the survival in [1] is 22.9 (inactive). The nuclear beta-catenin stimulation is 0.7% (inactive) in [17] (at 10 µM) and 10.6% in test [17] (stimulation, at 2 µM). Moreover, the viability decrease in test [4] was 87.4% (active). Moreover, the inhibition of viability in test [7] is 68% (active). Further, the viability decrease (inhibition) in test [8] is 87.1% (active); in test [9] it was 94% (active). In addition, the fold change in [18] (stronger effect = lower value, cell number ratio, induced over uninduced) is 0.971 (inactive) and 0.893 (inactive); in test [18] (measured here: relative caspase fold change +Dox/-Dox), 0.765 and 0.69. Moreover, the cell count in test [18] (measured here: total cells with miR-34 induction, stronger effect = lower value) was 9100 and 8180; in test [18] (measured here: total cells without miR-34 induction), 9360 and 9160. Besides, the z-score in test [14] (setting [21]) is -0.157 (inactive) and 0.277 (inactive); in test [14] (setting [22]), -0.221 and -0.0621.

Turning to `CN(C)C(=O)C(CCN1CCC(O)(c2ccc(Cl)cc2)CC1)(c1ccccc1)c1ccccc1`, the survival in [1] was 9 (inactive). For the same molecule, the fluorescence ratio (interference) in test [2] is 1 (inactive). Besides, the insulin secretion stimulation in test [3] was 1.9% (inactive). The viability decrease in test [4] was 64.9% (active). Further, the tube area decrease in test [5] is 11.7% (inactive). Also, the GLP1 secretion stimulation in [6] was 2.9% (inactive). Besides, the inhibition of viability in test [7] is 90.6% (active). For the same molecule, the viability decrease (inhibition) is 99.6% (active) in test [8] and 88.2% (active) in [9]. Also, in test [10], the inhibition is 1.17% (inactive). For the same molecule, the mean signal in [11] was 201 (inactive). For the same molecule, the red/green cell ratio (normalised) in test [12] is 1.02 (inactive). For the same molecule, the normalised cell number was found to be 1.3 in test [12] (setting [19]) and 1.33 in [12] (setting [20]). Also, the outcome in test [13] was inactive. Besides, the z-score in test [14] (setting [21]) was -0.364 (inactive) and -0.238 (inactive) and 0.591 (inactive); in [14] (setting [22]), -1.34 and 0.463 and -0.456. For the same molecule, the remaining NAD in test [15] is 10 nM (inactive). The luciferase signal in test [16] is 40 AU (inactive).
